PubChem BioAssay (NCI)
About 83,000 compounds went through this panel and 20% of them were active in at least one assay; those are over-represented in the sample as a whole.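 Growth was measured after 48 h exposure to one concentration of compound in 96-well plates. Values under 10 count as active.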 The source made the active and inactive calls.

How the values were obtained:
Assay in all cases: NCI-60 one-dose screen, 48 h (100 = growth as untreated, 0 = no growth, -100 = all killed)
Settings in all cases: 10 µM unless noted
DU-145 prostate = system: DU-145 prostate
K-562 leukemia = system: K-562 leukemia
MALME-3M melanoma = system: MALME-3M melanoma
MDA-MB-231 breast = system: MDA-MB-231 breast
RXF 393 renal = system: RXF 393 renal
SF-268 CNS = system: SF-268 CNS
SF-295 CNS = system: SF-295 CNS
SF-539 CNS = system: SF-539 CNS
UACC-257 melanoma = system: UACC-257 melanoma
M14 melanoma = system: M14 melanoma

Measured: growth

CCN1C(=O)N(CC)C2Nn3c(s/c(=C4\C(=O)N(CCC(C)C)c5ccccc54)c3=O)=NC21 (stereo not given)
inactive: DU-145 prostate 96.3% | K-562 leukemia 26.1% | MALME-3M melanoma 79.8% | MDA-MB-231 breast 78.3% | RXF 393 renal 84.5% | SF-268 CNS 82.5% | SF-295 CNS 98.5% | SF-539 CNS 86.8% | UACC-257 melanoma 66.3% | M14 melanoma 56.6%

C=C1C(=O)O[C@H]2[C@H]1CC/C(COC(=O)NCCOCCOCC(=O)Nc1ccc(OC)c(C(N)=O)c1O)=C\CC[C@@]1(C)O[C@@H]21
active: RXF 393 renal -9.54%
inactive: DU-145 prostate 76.9% | K-562 leukemia 25.6% | MALME-3M melanoma 62.1% | MDA-MB-231 breast 52% | SF-268 CNS 81.9% | SF-295 CNS 97.7% | SF-539 CNS 37% | UACC-257 melanoma 57.1% | M14 melanoma 60.4%

C#C[C@]1(O)CC[C@H]2[C@@H]3CC=C4c5sc(Nc6cc(F)ccc6F)nc5CC[C@]4(C)[C@H]3CC[C@@]21C
active: DU-145 prostate -30.6% | K-562 leukemia 4.14% | MALME-3M melanoma -19.9% | MDA-MB-231 breast -20.6% | RXF 393 renal -58.5% | SF-268 CNS 0.557% | SF-295 CNS -41.9% | SF-539 CNS -88.7% | UACC-257 melanoma 0.483% | M14 melanoma -22.1%

Brc1c[n+](Cc2ccc3ccccc3c2)cn1Cc1ccc2ccccc2c1
inactive: DU-145 prostate 38.5% | K-562 leukemia 10.5% | RXF 393 renal 21.6% | SF-268 CNS 14.5% | SF-295 CNS 49.6% | SF-539 CNS 40.1%
active: MALME-3M melanoma -4.88% | MDA-MB-231 breast 8.23% | UACC-257 melanoma -35.4% | M14 melanoma 1.8%

O=C(CSc1nc2ccccc2[nH]1)Nc1cccc(Cl)c1
inactive: DU-145 prostate 101% | K-562 leukemia 100% | MALME-3M melanoma 97.2% | MDA-MB-231 breast 76.5% | RXF 393 renal 114% | SF-268 CNS 97.1% | SF-295 CNS 104% | SF-539 CNS 103% | UACC-257 melanoma 117% | M14 melanoma 105%

CC[C@H](C)C(=O)O[C@H]1CCC=C2C=C[C@H](C)[C@H](CC[C@@H]3CC=CC(=O)O3)[C@H]21
inactive: DU-145 prostate 88.7% | K-562 leukemia 46.4% | MALME-3M melanoma 92.5% | MDA-MB-231 breast 97.6% | RXF 393 renal 96.6% | SF-268 CNS 99.2% | SF-295 CNS 115% | SF-539 CNS 80.5% | UACC-257 melanoma 77.8% | M14 melanoma 76.4%

Cc1cccc2c3c(sc12)C(c1ccc(Cl)cc1)C(C#N)=C(N)O3 (stereo not given)
inactive: DU-145 prostate 17.6% | MALME-3M melanoma 61.9% | MDA-MB-231 breast 26.1% | SF-268 CNS 44.8% | UACC-257 melanoma 69.5%
active: K-562 leukemia 5.28% | RXF 393 renal -7.02% | SF-295 CNS 1.66% | SF-539 CNS -14.5% | M14 melanoma 9.67%

Cc1nc(/N=C(\N)NC(=O)Nc2ccccc2Cl)sc1C
active: RXF 393 renal 4.01% | SF-539 CNS 0.177%
inactive: DU-145 prostate 13.2% | K-562 leukemia 13.1% | MALME-3M melanoma 53.1% | MDA-MB-231 breast 50.5% | SF-268 CNS 60.6% | SF-295 CNS 12.6% | UACC-257 melanoma 69.5% | M14 melanoma 24%

CCn1cnc2c1c(=O)[nH]c(=O)n2CC1CCC(CNS(=O)(=O)c2ccc(OC3CCOCC3)c(F)c2)CC1 (stereo not given)
inactive: DU-145 prostate 76.8% | K-562 leukemia 39.2% | MALME-3M melanoma 58.2% | MDA-MB-231 breast 47.8% | RXF 393 renal 53.1% | SF-268 CNS 82.8% | SF-295 CNS 58.5% | SF-539 CNS 54.7% | UACC-257 melanoma 59.8% | M14 melanoma 48.5%

CCOC(=O)NCCc1ccccc1
inactive: DU-145 prostate 118% | K-562 leukemia 91.4% | MALME-3M melanoma 110% | MDA-MB-231 breast 116% | RXF 393 renal 115% | SF-268 CNS 114% | SF-295 CNS 98.3% | SF-539 CNS 111% | UACC-257 melanoma 100% | M14 melanoma 110%

O=CN1N=C(c2ccc(Nc3ccnc4cc(Cl)ccc34)cc2)CC1c1ccccc1 (stereo not given)
inactive: DU-145 prostate 35.8% | K-562 leukemia 11.8% | MALME-3M melanoma 24.7% | MDA-MB-231 breast 32.9% | RXF 393 renal 31.4% | SF-268 CNS 37.4% | SF-295 CNS 17.4% | SF-539 CNS 25.9% | UACC-257 melanoma 63.3% | M14 melanoma 25.6%

O=C(/C=C/c1ccc([N+](=O)[O-])o1)NNC(=O)c1cc2ccccc2cc1O
inactive: DU-145 prostate 11.7% | MDA-MB-231 breast 21% | SF-295 CNS 54.8%
active: K-562 leukemia 3.48% | MALME-3M melanoma -36.3% | RXF 393 renal -20.8% | SF-268 CNS -3.99% | SF-539 CNS -22.6% | UACC-257 melanoma -16.5% | M14 melanoma -93.3%

O=C1NC(=O)C(c2ccccc2)(c2ccccc2)N1Cc1cn(-c2c3ccccc3nc3ccccc23)nn1
inactive: DU-145 prostate 91.2% | K-562 leukemia 39.2% | MALME-3M melanoma 104% | MDA-MB-231 breast 73.1% | RXF 393 renal 85.6% | SF-268 CNS 89.3% | SF-295 CNS 99% | SF-539 CNS 98.5% | UACC-257 melanoma 89.1% | M14 melanoma 96.2%

N/C(=N\c1nc2ccccc2s1)NC(=O)Nc1cccc2ccccc12
active: K-562 leukemia 9.12% | RXF 393 renal -2.29% | SF-539 CNS -21% | M14 melanoma 5.44%
inactive: DU-145 prostate 23.2% | MALME-3M melanoma 59.7% | MDA-MB-231 breast 52% | SF-268 CNS 56.4% | SF-295 CNS 33.3% | UACC-257 melanoma 67.4%

Cc1ccc2c(n1)C(=O)C(Cl)=C(Nc1ccccc1C(C)C)C2=O
inactive: DU-145 prostate 63.2% | K-562 leukemia 12% | MALME-3M melanoma 42.5% | MDA-MB-231 breast 30.3% | RXF 393 renal 83.6% | SF-268 CNS 86.4% | SF-295 CNS 101% | SF-539 CNS 65.9% | UACC-257 melanoma 24.9% | M14 melanoma 63%

N[C@@H](Cc1ccccc1)[C@@H](O)C(=O)NCc1ccc(F)cc1
inactive: DU-145 prostate 110% | K-562 leukemia 97% | MALME-3M melanoma 107% | MDA-MB-231 breast 100% | RXF 393 renal 118% | SF-268 CNS 95.7% | SF-295 CNS 95.5% | SF-539 CNS 105% | UACC-257 melanoma 107% | M14 melanoma 101%

Cc1cccc(NCc2cn(-c3ccc(C(=O)O)cc3)nc2-c2ccc(C(=O)O)cc2)n1
inactive: DU-145 prostate 103% | K-562 leukemia 96.8% | MALME-3M melanoma 96.5% | MDA-MB-231 breast 95.2% | RXF 393 renal 115% | SF-268 CNS 96.2% | SF-295 CNS 102% | SF-539 CNS 98.5% | UACC-257 melanoma 109% | M14 melanoma 110%

Cc1ccc(-c2nc(N3CCN(CC(=O)Nc4ccc(Cl)c(C(F)(F)F)c4)CC3)c3ccccc3n2)cc1
inactive: DU-145 prostate 105% | K-562 leukemia 69% | MALME-3M melanoma 106% | MDA-MB-231 breast 90.7% | RXF 393 renal 80.5% | SF-268 CNS 81.6% | SF-295 CNS 104% | SF-539 CNS 95.9% | UACC-257 melanoma 94.5% | M14 melanoma 95.7%

CCN(CC)CCNc1nc2ccccc2c2c(=O)c3cc(Cl)ccc3sc12
active: K-562 leukemia -25.5% | MDA-MB-231 breast -2.23%
inactive: DU-145 prostate 43% | MALME-3M melanoma 88.4% | RXF 393 renal 79.1% | SF-268 CNS 62.1% | SF-295 CNS 29.2% | SF-539 CNS 67.2% | UACC-257 melanoma 93.2% | M14 melanoma 31%

C[N+]1=C(/C=C/c2ccc(O)c3ncccc23)C(C)(C)c2ccccc21
inactive: DU-145 prostate 85.2% | K-562 leukemia 16.5% | MALME-3M melanoma 115% | MDA-MB-231 breast 64.6% | RXF 393 renal 32.5% | SF-268 CNS 81.8% | SF-295 CNS 72.9% | SF-539 CNS 25.9% | UACC-257 melanoma 85.3% | M14 melanoma 67.5%

O=C(Cc1ccc2c(c1)OCCO2)Nc1nc2ccc(F)cc2s1
inactive: DU-145 prostate 107% | K-562 leukemia 76.3% | MALME-3M melanoma 97.3% | MDA-MB-231 breast 115% | RXF 393 renal 43% | SF-268 CNS 119% | SF-295 CNS 106% | SF-539 CNS 101% | UACC-257 melanoma 109% | M14 melanoma 100%

Cc1nc(S(=O)(=O)c2ccccc2)c(S(=O)(=O)Cc2ccc([N+](=O)[O-])cc2)o1
inactive: DU-145 prostate 91.3% | K-562 leukemia 80.1% | MALME-3M melanoma 95.2% | MDA-MB-231 breast 98.1% | RXF 393 renal 93.2% | SF-268 CNS 89.2% | SF-295 CNS 114% | SF-539 CNS 104% | UACC-257 melanoma 85.4% | M14 melanoma 86.3%

CCN(CC)S(=O)(=O)c1ccc(NC(=O)CSc2nnc(C)n2-c2ccccc2)cc1
inactive: DU-145 prostate 120% | K-562 leukemia 88.5% | MALME-3M melanoma 132% | MDA-MB-231 breast 108% | RXF 393 renal 110% | SF-268 CNS 97.7% | SF-295 CNS 115% | SF-539 CNS 101% | UACC-257 melanoma 95.4% | M14 melanoma 116%

O=C(O)CCC(=O)Nc1nnc(-c2ccccc2)s1
inactive: DU-145 prostate 105% | K-562 leukemia 91.7% | MALME-3M melanoma 114% | MDA-MB-231 breast 108% | RXF 393 renal 120% | SF-268 CNS 96.4% | SF-295 CNS 96.9% | SF-539 CNS 102% | UACC-257 melanoma 104% | M14 melanoma 102%

COc1c(B(O)O)cc(F)cc1-c1nc2ccc3[nH]ncc3c2c2c1CCCC2
inactive: DU-145 prostate 11.1% | K-562 leukemia 30.5% | MALME-3M melanoma 20.3% | MDA-MB-231 breast 22% | SF-295 CNS 10.8% | UACC-257 melanoma 20.1% | M14 melanoma 28.3%
active: RXF 393 renal -34.5% | SF-268 CNS 9.38% | SF-539 CNS -13.4%

O=C(Nn1c(NCC(=O)N2c3ccccc3Sc3ccccc32)nnc1-c1ccc(O)cc1)c1ccccc1
inactive: DU-145 prostate 113% | K-562 leukemia 118% | MALME-3M melanoma 95.5% | MDA-MB-231 breast 95.3% | RXF 393 renal 122% | SF-268 CNS 105% | SF-295 CNS 105% | SF-539 CNS 105% | UACC-257 melanoma 104% | M14 melanoma 92.8%

NC[C@@H]1O[C@H](O[C@@H]2[C@@H](CO)OC(O[C@@H]3[C@@H](O)[C@H](N)C[C@H](N)[C@H]3OC3O[C@H](CN)[C@@H](O)[C@H](O)[C@H]3N)[C@@H]2O)[C@H](N)[C@@H](O)[C@@H]1O (stereo not given in full)
inactive: DU-145 prostate 112% | K-562 leukemia 113% | MALME-3M melanoma 105% | MDA-MB-231 breast 104% | RXF 393 renal 114% | SF-268 CNS 113% | SF-295 CNS 107% | SF-539 CNS 89.3% | UACC-257 melanoma 106% | M14 melanoma 104%
